This note sets out measurements from ChEMBL document CHEMBL1157539, “Thousands of chemical starting points for antimalarial lead identification” (Nature, 2010).

Assay type in all cases: functional
The test system of assay [1] is Plasmodium falciparum. Description: GSK_TCMDC: Inhibition of Plasmodium falciparum 3D7 in whole red blood cells, using parasite LDH activity as an index of growth. Test compounds present at 2uM.
For assay [2], the system named is Plasmodium falciparum. Description: GSK_TCMDC: Inhibition of Plasmodium falciparum Dd2 in whole red blood cells, using parasite LDH activity as an index of growth. Test compounds present at 2uM.
The next assay has as its system HepG2. Description: GSK_TCMDC: Percent inhibition of human HepG2 cell line. Test compounds present at 10uM.

Broadly, the Inhibition is the drop in the measured response relative to a control, in per cent.

For the compound `Cc1cc(=O)c2cc(-c3ccc(OC(F)(F)F)cc3)ccc2[nH]1`, the values for the Inhibition with Plasmodium falciparum [1], with Plasmodium falciparum [2] and in the assay with HepG2 were 96%, 95% and 0%, respectively.
Turning to `Cl.Clc1ccc(OCCC2CCN(CCCCCCN3CCCCC3)CC2)cc1Cl`, the results for the Inhibition in the assay with Plasmodium falciparum [1], in the assay on Plasmodium falciparum [2] and with HepG2 were 97%, 36% and 86%, respectively.
Regarding `O=C(NCc1ccc(Cl)cc1)c1ccc(CN2CCCN(Cc3cccc(O)c3)CC2)cc1.O=C(O)C(F)(F)F`, the values for the Inhibition in the assay with Plasmodium falciparum [1], in the assay with Plasmodium falciparum [2] and in the assay on HepG2 were 82%, 12% and 25%, respectively.
For `Cc1cc(CNC(=O)c2ccc(-c3ccc(-c4nc5cc(C(F)(F)F)ccc5[nH]4)s3)cc2)on1`, in that order: 93%, 56% and 15%.
As for `CC(C)(C)c1ccc(CNC(=O)c2cc(CNC3CCNC3)ccc2O)cc1` (stereo not drawn), the Inhibition came out at 94% in the assay with Plasmodium falciparum [1], 1% with Plasmodium falciparum [2] and 0% with HepG2.
Take `Cc1cccc2nc(-c3ccc(-c4cccc(C(=O)N5CCCCC5C(C)O)c4)s3)[nH]c12` (stereo not drawn): the Inhibition is listed as 100% in the assay with Plasmodium falciparum [1], 53% in the assay with Plasmodium falciparum [2] and 27% with HepG2.
Consider `COc1ccccc1NS(=O)(=O)c1cc(C(=O)Nc2ccc(N3CCOCC3)c(S(=O)(=O)Nc3ccccc3Cl)c2)ccc1Cl`, for which the Inhibition was 97% in the assay with Plasmodium falciparum [1], 25% in the assay on Plasmodium falciparum [2] and 0% with HepG2.
The corresponding values for `O=C(Nc1cccc(-c2nn3ncccc3c2-c2ccnc(Nc3ccccc3)n2)c1)c1c(F)cccc1F` are 98%, 96% and 51%.
Regarding `COc1cc(-c2ccccc2)ccc1C(=O)Nc1ccc2c(c1)N(C)CCC2`, the Inhibition was found to be 85% in the assay with Plasmodium falciparum [1], 75% in the assay with Plasmodium falciparum [2] and 15% with HepG2.
The corresponding values for `COc1ccc2nc(C)cc(Nc3ccc(Oc4ccc(Br)c5ccccc45)c(Cl)c3)c2c1` are 100%, 100% and 100%.
For `CCCn1c(O)nnc1SCC(=O)Nc1cc(C(F)(F)F)ccc1Cl`, in that order: 96%, 94% and 0%.
